Source: ChEMBL document CHEMBL4513216, “Probing the Open Global Health Chemical Diversity Library for Multistage-Active Starting Points for Next-Generation Antimalarials” (ACS Infect Dis, 2020)
Out of some 69,000 compounds screened, about 8,600 (12%) showed an effect of 50% or more. Only a selection was taken, and strong results are over-represented in it overall.

System: Plasmodium berghei
Test: Screen against P. berghei liver stage (PbLuc), transformed with Luciferase, at 10uM
Type: functional, HepG2
Details: tested at 10 uM

Compared with CCCC1CCN(C(=O)c2coc(COc3ccc(OC)cc3)n2)C1 (stereo not drawn), CNC(=O)C1CCN(C(=O)c2coc(COc3ccc(OC)cc3)n2)C1 (stereo not drawn) is lower in INHIBITION: 19.5% for the first, -66.3% for the second.

Going from COc1cc(C)ccc1OCc1nc(C(=O)N2CCC(C)CC2)co1 to COc1cc(C)ccc1OCc1nc(C(=O)N2CCCC2)co1, the INHIBITION rises from 5.33% to 37.8%.

Compared with COc1ccc(OCc2nc(C(=O)N3CCCNC(=O)C3)co2)cc1, COc1cc(C)ccc1OCc1nc(C(=O)N2CCCNC(=O)C2)co1 is higher in INHIBITION: 53.6% for the first, 63.8% for the second.

First: COc1cc(C)ccc1OCc1nc(C(=O)N2CCCO2)co1
Second: COc1ccc(OCc2nc(C(=O)N3CC[C@H](O)[C@@H](O)C3)co2)cc1
The INHIBITION of the first is higher: 67.5% for the first, -38.2% for the second.

Going from Cc1ccc(C(NCC(=O)N2CCNC(=O)C2)c2ccccc2)cc1 (stereo not drawn) to COC1CCN(C(=O)Nc2ccccc2)CC(=O)N(C)c2ccccc21 (stereo not drawn), the INHIBITION rises from 29.4% to 55.5%.

Going from Cc1ccc(NC2CCN(C(=O)c3c(C)nn(C)c3Cl)CC2)nn1 to Cc1cc(NC(=O)CN2CCCC2c2noc(C)n2)n(C)n1 (stereo not drawn), the INHIBITION falls from 1.45% to -25.8%.

First: O=C1NCC2=Nc3ccccc3NC(c3ccc(O)cc3)C12 (stereo not drawn)
Second: Cc1cccc(NC(=O)C2CCc3ccccc3N2)c1 (stereo not drawn)
The INHIBITION of the first is lower: -72.4% for the first, -71.7% for the second.

Compared with COC1CCN(C(=O)Cc2csc(-c3ccc(F)cc3)n2)CC1, Cn1cc(C(=O)NCCc2csc(-c3ccccc3)n2)ccc1=O is lower in INHIBITION: -7.35% for the first, -8.92% for the second.

Going from CC(C)c1nn(C)c(N2CCOCC2)c1CNC(C)c1ccco1 (stereo not drawn) to Cc1oncc1C(=O)NCc1cc(=O)n2c(n1)CN(CC(C)C)CCC2, the INHIBITION rises from 4.52% to 38.3%.

First: O=C(NCc1cccnc1N1CCCCC1)c1ccc2[nH]nnc2c1
Second: COc1ccc(CN2CCc3c(nc(-c4ccccn4)[nH]c3=O)C2)cc1
The INHIBITION of the first is higher: 17.5% for the first, -11.7% for the second.

Going from Cc1ccccc1CS(=O)(=O)CC(=O)NCc1ccccc1F to Cc1cc(NS(=O)(=O)c2ccc(C(=O)O)cc2F)ccc1F, the INHIBITION rises from -15.8% to -2.33%.

Going from CC(C)n1cc(CN(Cc2ccc(F)cc2)CC2CCCO2)cn1 (stereo not drawn) to O=C(CN(CC(O)c1ccc(F)cc1)C1CC1)NCc1cccs1 (stereo not drawn), the INHIBITION rises from 18.4% to 65.4%.

Compared with O=C(CSC1=NS(=O)(=O)c2cc(F)ccc2N1)c1ccccc1, Cn1cc(NC(=O)N2CCC(Cc3ccccc3)CC2)ccc1=O is higher in INHIBITION: 10.2% for the first, 20.45% for the second.

Going from Cc1occc1C(=O)N1CCn2c(COCC3CC3)cnc2C1C (stereo not drawn) to COC1CN(C(=O)C2CC2)CCC(=O)N(C)c2ccccc21 (stereo not drawn), the INHIBITION falls from 39.3% to 29%.

First: COc1cccc(S(=O)(=O)NC(=O)CCC2CCCO2)c1 (stereo not drawn)
Second: COC1CN(C(=O)NC2CCCC2)CCC(=O)N(C)c2ccccc21 (stereo not drawn)
The INHIBITION of the first is lower: -9.76% for the first, 56.3% for the second.

Going from COC1CCN(C(=O)C2CCCC2)CC(=O)N(C)c2ccccc21 (stereo not drawn) to COC1CN(C(=O)CC2CCCC2)CCC(=O)N(C)c2ccccc21 (stereo not drawn), the INHIBITION falls from 33.6% to 11.6%.

First: COC1CN(C(=O)Nc2ccccc2)CCC(=O)N(C)c2ccccc21 (stereo not drawn)
Second: COC1CN(C(=O)CC(C)C)CCC(=O)N(C)c2ccccc21 (stereo not drawn)
The INHIBITION of the first is higher: 13.1% for the first, 1.8% for the second.

Going from COC1CN(C(=O)COC(C)=O)CCC(=O)N(C)c2ccccc21 (stereo not drawn) to COC1CN(C(=O)OCC(C)C)CCC(=O)N(C)c2ccccc21 (stereo not drawn), the INHIBITION rises from 20.7% to 52.5%.

Compared with O=C1C[C@@H]2[C@H](CCN2Cc2ccco2)N1c1ccsc1, Cc1nc(C)n(CC2CCCN2Cc2nc(-c3ccoc3)no2)n1 (stereo not drawn) is lower in INHIBITION: 39.3% for the first, 7.925% for the second.

Going from O=C(Cn1cc(Cl)cn1)N1CCNC1=O to Cc1cnn(CCNCC(=O)NCC2(c3ccccc3)CC2)c1, the INHIBITION falls from 45.9% to 17.5%.

Going from CC(C)n1nnnc1-c1ccc(NC(=O)CCC(F)(F)F)cc1F to CCCC(=O)NCCc1nc2cc(-c3ccc(OC)cc3)ncn2n1, the INHIBITION falls from 40.3% to -3%.

First: Cn1nc(CN2CCCC2)c2c1CN(CC1CC1)CC2
Second: CC(C)n1nc(CN2CCCC2)c2c1CN(CC1CC1)CC2
The INHIBITION of the first is lower: 11.6% for the first, 58.3% for the second.

First: CC(=O)NCC(=O)N1CCc2c(CN(C)C)nn(C(C)C)c2C1
Second: CC(C)n1nc(CN(C)C)c2c1CN(C(=O)CC1CC1)CC2
The INHIBITION of the first is lower: 34.9% for the first, 61.5% for the second.

Compared with CN(C)Cc1nn(C)c2c1CCN(C(=O)CC1CC1)C2, CC(C)n1nc(CN(C)C)c2c1CN(CC1CC1)CC2 is higher in INHIBITION: -4.99% for the first, 20.1% for the second.

Going from OC(CNCc1nnc2ccccn12)c1ccc2c(c1)OCCCO2 (stereo not drawn) to O=C(CN(CC(O)c1ccc(F)cc1)C1CC1)NC1CCOCC1 (stereo not drawn), the INHIBITION rises from 17% to 22.6%.

First: CN(C)C(=O)N1CCc2onc(C(=O)Nc3cccnc3)c2C1
Second: O=C(CN(CC(O)c1ccc(F)cc1)C1CC1)NC(C1CC1)C1CC1 (stereo not drawn)
The INHIBITION of the first is lower: -40.5% for the first, 45.7% for the second.

With O=C(N1CCC2(CC1)[C@H](O)C[C@@H]2O)C1(c2ccccc2F)CC1 the INHIBITION was 25.9%.
